Our source for the PBM binding z-score values is the supplement of paper PMC6555819.

Test in all cases: PBM binding z-score (relative to random genomic background probes); higher = stronger binding; sequences stand for … in GC…GCGATTGACAGCGTAGAATGAAGG
For experiment [1], the system named is FXR:RXRa (NR concentration 270 nM, RXRa partner concentration 90 nM). The method, boiled down:
(§1)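 The probes on custom Agilent 4×180K protein-binding microarrays were double-stranded, with 34-nt variable regions bearing direct-repeat seeds, single-nucleotide variants, half-site ablations and random human genomic background sequences. Incubation lasted 1 h with ligand-free nuclear receptor dimers in PBS pH 7.4, 2% milk, 0.02% Triton X-100, 1 mM DTT, 0.2 mg/mL BSA and 0.4 mg/ml salmon testes DNA. Antibodies against each partner (one per run) detected bound dimers, and fluorescence scans were regression-normalized. Binding z-scores take the random background probes as reference.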

The subject of experiment [2] is LXRa:RXRa (NR concentration 270 nM, RXRa partner concentration 90 nM). The method, boiled down: as §1
The subject of experiment [3] is LXRa homodimer (NR concentration 270 nM). The method, boiled down: as §1
The subject of experiment [4] is LXRb:RXRa (NR concentration 270 nM, RXRa partner concentration 90 nM). The method, boiled down: as §1
Experiment [5] relates to LXRb homodimer (NR concentration 270 nM). The method, boiled down: as §1
The subject of experiment [6] is PPARa:RXRa (NR concentration 270 nM, RXRa partner concentration 90 nM). The method, boiled down:
as §1

Experiment [7] deals with PPARg:RXRa (NR concentration 180 nM, RXRa partner concentration 90 nM). In outline: as §1
In experiment [8] the test system is PPARg:RXRa 270nM:90nM, anti-RXR (NR concentration 270 nM, RXRa partner concentration 90 nM). In outline: as §1
Experiment [9] has as its system PPARg:RXRa 30nM:10nM, anti-RXR (NR concentration 30 nM, RXRa partner concentration 10 nM). In outline: as §1
For experiment [10], the system named is PPARg:RXRa 90nM:30nM, anti-RXR (NR concentration 90 nM, RXRa partner concentration 30 nM). The method, boiled down:
as §1

On to CGAATTAGGTCAAGGACAGTGAATCTCCGCACGC, for which the PBM binding z-score in experiment [1] turned out to be 4; in experiment [2] it was 2.54; in experiment [3], 0.286; in experiment [4], 1.97; in [5], 0.123; in experiment [6], 4.92. The PBM binding z-score stood at 6.8 in experiment [7], 6.22 in [8], 3.82 in [9] and 5.57 in experiment [10].

Take TCAAGTAGGTTAGGGGCATTCAGAATGGCGTCGA: the PBM binding z-score in experiment [1] was found to be 0.99; in experiment [2], 0.718; in experiment [3] it was 0.21; in experiment [4] it was 1.28; in experiment [5] it was 0.587; in experiment [6], 2.19. Besides, the PBM binding z-score is 2.64 in [7], 3.58 in experiment [8], 3.71 in [9] and 3.65 in experiment [10].

For TTACCAAGGTGAAGGTCGTTGACCCCTCTGTAGA, the PBM binding z-score is 6.12 in experiment [1]; 5.25 in [2]; 2.15 in [3]; 4.5 in experiment [4]; -0.739 in experiment [5]; 4.34 in experiment [6]. Also, the PBM binding z-score in experiment [7] turned out to be 3.79; in experiment [8], 4.59; in experiment [9], 2.37; in experiment [10], 3.77.

Turning to ACTATTAGTTGAGACGAGGGCAAGCGATAGGTTG, the PBM binding z-score is 0.338 in [1]; -0.125 in experiment [2]; -0.12 in experiment [3]; -0.138 in [4]; -0.0702 in experiment [5]; 0.257 in experiment [6]. Also, the PBM binding z-score in experiment [7] was determined as 0.699; in experiment [8], 0.134; in [9], 0.381; in experiment [10], 0.467.

On to ATCTCTTGGTAAAGATAGTTCAGTGAATGCAAAT, for which the PBM binding z-score in experiment [1] is 0.445; in experiment [2], 0.78; in experiment [3] it was 0.577; in experiment [4], 0.693; in [5], 0.423; in experiment [6], 0.553. Moreover, the PBM binding z-score in [7] is 0.212; in experiment [8] it was 0.257; in experiment [9] it was 0.185; in [10], 0.285.

On to TCTTGTAGATCAACAGAAGGTTAAGAAAGATCGA, for which the PBM binding z-score in [1] was 0.396; in experiment [2], 1.11; in [3], 0.0845; in experiment [4], 0.953; in experiment [5] it was -0.0831; in experiment [6], 1.27. The PBM binding z-score in [7] worked out at 0.104; in [8], 1.35; in experiment [9] it was 2.82; in experiment [10], 2.04.

In the case of TCGAGTAGGTTACCTATGGGGCATTCAGCTTTCT, the PBM binding z-score in experiment [1] was 0.0442; in experiment [2] it was 1.74; in experiment [3] it was -0.775; in experiment [4], 0.927; in experiment [5] it was -1.31; in experiment [6], 1.24. Further, the PBM binding z-score in experiment [7] was determined as 0.475; in experiment [8], 1.01; in experiment [9] it was 1.17; in [10] it was 1.17.

For GATACAGGGTCAAGGCCAGAGCACGCGTATTGAT, the PBM binding z-score in [1] is 6.68; in experiment [2], 4.17; in experiment [3], 0.0226; in experiment [4] it was 3.67; in experiment [5], -0.301; in experiment [6], 5.48. The PBM binding z-score in [7] came out at 5.84; in [8], 5.3; in [9] it was 2.03; in experiment [10], 4.13.

Regarding TCGAGTAGGTTGGTCGGGGCATTCAGCCAACATA, the PBM binding z-score in [1] is 0.0024; in [2], -0.387; in [3], -0.443; in experiment [4], -0.0412; in experiment [5] it was -0.299; in [6], 0.0379. The PBM binding z-score is -0.696 in [7], 0.116 in experiment [8], 0.981 in [9] and 0.513 in [10].

Turning to ACTTGCAGGCCAAGGGTCACTCAAGATTAGTCCG, the PBM binding z-score in experiment [1] turned out to be 2.94; in [2], 2.83; in experiment [3] it was 0.304; in experiment [4] it was 2.98; in experiment [5], 0.0149; in [6], 4.99. The PBM binding z-score stood at 8.46 in experiment [7], 7.35 in experiment [8], 6.52 in experiment [9] and 7.71 in experiment [10].

For the sequence ACTATTAGTTGAGACGAGGGAAACCGATAGGTTG, the PBM binding z-score in [1] is 0.194; in [2], 0.0182; in [3], -0.36; in [4] it was -0.399; in experiment [5] it was -0.0748; in [6] it was -0.349. The PBM binding z-score in [7] is 0.531; in experiment [8], -0.165; in experiment [9], 0.215; in experiment [10], 0.291.

Take CGGACTAGGTCATTGACAGGACAGTGAATAGTAA: the PBM binding z-score in [1] is 3.76; in [2], 2.45; in experiment [3], 0.229; in [4], 1.86; in [5] it was -0.21; in experiment [6], 4.05. Besides, the PBM binding z-score was 6.69 in experiment [7], 5.73 in experiment [8], 2.87 in experiment [9] and 4.89 in experiment [10].
